Reference: PubChem BioAssay AID624136 (Broad Institute, 2012)
Screen size: about 17,000 compounds; about 75 (0.4%) were called active. The sample holds actives, similar compounds and a random draw of the others, so the mix is not that of the screen.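 How the source made its calls: active means compounds whose four printed spots each glow above background more than chance allows, each with a p-value under 7%; inactive means the rest.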

Tested on: mutant tumor protein p53 (GST-tagged), Homo sapiens
Experiment: binders of human mutant p53, primary screen, biochemical, small molecule microarray, anti-GST fluorescence (AID 624136)
Conditions: small molecule microarray binding

outcome, inactive:
COc1ccc2nc(SCC(=O)Nc3ccc(I)cc3)[nH]c2c1
C[C@H]1CN([C@@H](C)CO)C(=O)c2cccc(NS(=O)(=O)c3ccc(Cl)cc3)c2O[C@H]1CN(C)Cc1ccc2c(c1)OCO2
C[C@@H]1CN([C@@H](C)CO)C(=O)c2cccc(NC(=O)c3ccncc3)c2O[C@H]1CN(C)S(=O)(=O)c1ccc(F)cc1
CC(=O)O[C@H]1C[C@@H](OC(C)=O)C(C)(C)C2C[C@@H](O)[C@]3(C)C(CC[C@@]4(C)[C@H](c5ccoc5)OC(=O)C5OC543)[C@]21C (some centres undefined)
C[C@@H]1CCCCO[C@@H](CN(C)S(=O)(=O)c2ccccc2)[C@H](C)CN([C@H](C)CO)C(=O)c2cc(NC(=O)CCC(F)(F)F)ccc2O1
CC(Sc1nnc(N)s1)C(=O)Nc1cccc(Cl)c1 (centres undefined)
COc1ccc(NC(=O)Nc2cccc3c2O[C@@H](CN(C)S(=O)(=O)c2cn(C)cn2)[C@H](C)CN([C@@H](C)CO)C3=O)cc1
COc1ccc(S(=O)(=O)N(C)C[C@@H]2Oc3ccc(NC(=O)CCC(F)(F)F)cc3C(=O)N([C@@H](C)CO)C[C@@H]2C)cc1
COc1ccc(C)cc1NC(=O)CSc1nc(SC)ns1
Cc1ccc(C(=O)C2C(=O)C(=O)N(Cc3cccnc3)C2c2ccc(Cl)c(Cl)c2)o1 (centres undefined)
C[C@H]1CN([C@@H](C)CO)C(=O)Cc2cc(NS(C)(=O)=O)ccc2O[C@@H]1CN(C)CC1CC1
CC(=O)CC(=O)N1C(=O)N(C)[C@@]2(C)Oc3ccccc3[C@@H]1[C@H]2COC(=O)c1ccccc1
COc1cc(C(C)=O)ccc1OCC(O)Cn1nc(C)cc1C (centres undefined)
C[C@H](CO)N1C[C@H](C)[C@H](CN(C)Cc2ccncc2)Oc2ccc(NC(=O)Cc3cn(C)c4ccccc34)cc2CC1=O
COc1ccc(S(=O)(=O)Nc2ccc3c(c2)CC(=O)N([C@@H](C)CO)C[C@@H](C)[C@@H](CN(C)C)O3)cc1
C[C@H](CO)N1C[C@H](C)[C@H](CN(C)C(=O)Nc2ccc3c(c2)OCO3)Oc2ncc(Br)cc2C1=O
CC(C)NC(=O)Nc1ccc2c(c1)CC(=O)N([C@@H](C)CO)C[C@@H](C)[C@@H](CN(C)S(=O)(=O)c1ccccc1)O2
COc1ccc(CN(C)C[C@H]2Oc3ccc(NC(=O)Cn4cnnn4)cc3CC(=O)N([C@@H](C)CO)C[C@@H]2C)cc1
C[C@@H]1CN([C@@H](C)CO)C(=O)Cc2cc(NS(C)(=O)=O)ccc2O[C@@H]1CN(C)Cc1ccc2c(c1)OCO2
COC(=O)C1=CO[C@@H](O[C@@H]2O[C@H](CO)[C@@H](O)[C@H](O)[C@H]2O)[C@@H]2[C@@](C)(O)[C@@H](OC(=O)/C=C/c3ccc(OC)c(OC)c3)C[C@]12O
O=C(C1=C[C@H](c2ccc(C(F)(F)F)cc2)C[C@H](OCc2ccc(CO)cc2)O1)N1CCN(Cc2ccccc2)CC1
C[C@H](CO)N1C[C@H](C)[C@@H](CN(C)C(=O)Nc2ccccc2F)OCc2cn(nn2)CCCC1=O
C[C@H]1CN([C@@H](C)CO)C(=O)c2cccc(NC(=O)C3CCOCC3)c2O[C@@H]1CN(C)C(=O)Nc1cccc2ccccc12
CC(=O)c1cccc(NC(=O)c2ccc(CNS(=O)(=O)c3ccc(C(C)(C)C)cc3)cc2)c1
Cc1ccc(C)c(S(=O)(=O)NC(C)C(=O)Nc2ccc(Br)cc2F)c1 (centres undefined)
CC(=O)Nc1ccc(NC(=O)CN(c2ccccc2Br)S(C)(=O)=O)cc1
C[C@H]1CN([C@@H](C)CO)C(=O)c2cccc(NC(=O)Nc3ccc(C(F)(F)F)cc3)c2O[C@H]1CN(C)C(=O)NC1CCCCC1
C[C@H](CO)N1C[C@H](C)[C@@H](CN(C)C(=O)Nc2ccccc2)Oc2ccc(NC(=O)C3CC3)cc2CC1=O
C[C@@H]1CN([C@@H](C)CO)C(=O)Cc2cc(NC(=O)Nc3ccc4c(c3)OCO4)ccc2O[C@@H]1CN(C)C(=O)Nc1ccc2c(c1)OCO2
COc1ccc(CN(C)C[C@H]2Oc3c(NS(=O)(=O)c4ccc(Cl)cc4)cccc3C(=O)N([C@H](C)CO)C[C@@H]2C)cc1
O=C(CCc1nc(-c2ccccc2Cl)no1)Nc1ccccc1[N+](=O)[O-]
COC(=O)C(CC#Cc1ccc2c(c1)[C@]1(C(=O)N2)[C@H](c2ccccc2OCCO)N2[C@H](c3ccccc3)[C@H](c3ccccc3)OC(=O)[C@H]2[C@@H]1C(N)=O)C(=O)OC
Cc1noc(C)c1NC(=O)N(C)C[C@@H]1Oc2ccc(NC(=O)CCN3CCOCC3)cc2CC(=O)N([C@H](C)CO)C[C@@H]1C
CNC[C@H]1Oc2ccc(NC(=O)Nc3ccc4c(c3)OCO4)cc2CC(=O)N([C@H](C)CO)C[C@H]1C
Cc1cc(C)cc(N2C(=O)CSC2c2cccc([N+](=O)[O-])c2)c1 (centres undefined)
C[C@H]1CN([C@@H](C)CO)C(=O)c2cc(NC(=O)Nc3ccccc3)ccc2O[C@@H]1CN(C)C(=O)Nc1ccccc1
CCNc1nc(SCCOc2ccccc2)nc(N(C)C)n1
C[C@H](CO)N1C[C@H](C)[C@@H](CN(C)C(=O)Nc2ccc3c(c2)OCO3)Oc2ccc(NC(=O)NC3CCCCC3)cc2CC1=O
C[C@@H]1CN([C@@H](C)CO)C(=O)c2cccc(NC(=O)Nc3ccc(C(F)(F)F)cc3)c2O[C@@H]1CN(C)S(=O)(=O)c1cccs1
C=CC(C)(O)CCC1(C)C2=C(C(OC(C)=O)C(OC(C)=O)C1C)C(C)(C)CCC2 (centres undefined)
Cc1noc(C)c1NC(=O)N(C)C[C@H]1OCc2cn(nn2)CCCC(=O)N([C@@H](C)CO)C[C@H]1C
C[C@H](CO)N1C[C@H](C)[C@H](CN(C)C)Oc2ccc(NC(=O)Cc3ccccc3)cc2CC1=O
Cc1noc(C)c1S(=O)(=O)Nc1ccc2c(c1)CC(=O)N([C@@H](C)CO)C[C@@H](C)[C@H](CN(C)C)O2
COc1ccc(-c2cc(C(=O)N3CCCC3C(=O)O)c(C)o2)cc1OC (centres undefined)
